Unmarked numbers belong to inactive results. The source made the active and inactive calls.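 The calls were made as follows: active = z-score of at least 1.8 in each of two replicates, scored against plate mean and spread of sample wells; inactive = the rest.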
test: galactose survival enhancers in mitochondrial complex I cybrids – cell-based, galactose medium, ATP luminescence, primary screen (AID 1645843); details: complex I mutant cybrid cells, 72 h, hits give high values;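 also: positive z means more ATP and so rescue of galactose-driven cybrid death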

For CCCCn1cc(-c2cc(C(=O)N3CCCC3)c3cccc(C)c3n2)cn1, the z-score was 2.59 (active).

First: Cc1nnc(NC(=O)N2CCCN(c3ccncc3C)CC2)s1
Second: CC(=O)N1CCCN(c2nccc(-c3cnn(-c4ccccc4F)c3)n2)CC1
The z-score of the first is higher: -0.57 for the first, -0.71 for the second.

Going from O=C(Nc1n[nH]c(-c2ccco2)n1)N1CCc2c([nH]c3ccccc23)C1 to O=C(Nc1nc(-c2ccccc2)ns1)N1CCN(C2CCCCC2)C(=O)C1, the z-score falls from -0.135 to -0.54.

Compared with CCCCC1C(=O)N(C)CCN1C(=O)Nc1nnc(C(C)(C)C)s1 (stereo not given), CC(C)(C)c1cn(CC2CCCN(C(=O)c3cn4cccnc4n3)C2)nn1 (stereo not given) is higher in z-score: -0.33 for the first, 0.425 for the second.

First: CC(C)c1ncc(-c2cc(C(=O)N(C)C(C)C)c3ccc(F)cc3n2)cn1
Second: Cc1ccc2c(C(=O)N3CCCC3c3nc(C)no3)cc(-c3cnn(C)c3)nc2c1 (stereo not given)
The z-score of the first is higher: -0.51 for the first, -0.585 for the second.

Compared with CCn1ncc2[nH]c(-c3ccc(-c4ccccn4)cc3)nc21, Cn1ncc2[nH]c(-c3cc(F)ccc3-n3cccn3)nc21 is higher in z-score: -1.15 for the first, -0.56 for the second.

Going from COc1cc(N2CCCC(c3nc(C(C)C)no3)C2)nc(N)n1 (stereo not given) to Cc1ccccc1-c1noc(C2CC(C(C)C)=NO2)n1 (stereo not given), the z-score rises from 0.815 to 1.73.

Compared with Cc1nsc(NC(=O)NCc2cc(Cl)ccc2Cl)n1, Cc1nsc(NC(=O)NC(C)c2ccc(Cl)cc2)n1 (stereo not given) is higher in z-score: -1.1 for the first, -0.26 for the second.

First: CCCn1nc(NC(=O)Cn2ccc(-c3ccc(F)cc3)n2)c2ccccc21
Second: Cc1sc2ccccc2c1-c1ccn(CC(=O)Nc2ccnn2C(C)C)n1
The z-score of the first is lower: -1.28 for the first, -0.855 for the second.

Compared with CCc1n[nH]c2c1CN(C(=O)c1cc(C)nc3ccc(F)cc13)CC2, COc1ccc(F)cc1-c1cnn(CC(=O)Nc2cc(C)nn2C)c1 is higher in z-score: -0.42 for the first, 0.085 for the second.

First: Cc1nn(C)c(C)c1-c1ccnc(NCc2ccc3nsnc3c2)n1
Second: CCCn1cc(-c2ccnc(NC(CC(C)(C)C)c3cccnc3)n2)c(C)n1 (stereo not given)
The z-score of the first is lower: -0.665 for the first, 1.13 for the second.

Compared with CCn1ccnc1CN(C)Cc1ccc(-c2nc(C(F)(F)F)c(C)c(=O)[nH]2)cc1, Cc1nc(CN(C)C2CCN(c3ccc(-n4cccn4)cc3)CC2)cs1 is lower in z-score: 0.66 for the first, 0.655 for the second.

Compared with CCCc1cn(C2CCN(C(=O)C(C)N3CCCC3)CC2)nn1 (stereo not given), O=C(CC1CCCCCC1)N1CCC(n2cc(C3CC3)nn2)CC1 is lower in z-score: -0.35 for the first, -0.455 for the second.

Compared with C=C1C2(C(=O)N3CCC(c4ccc(F)cc4)C3)CCC(C2)C1(C)C (stereo not given), CC(C)CCC(=O)N1CCCCC1CCc1ccc(O)cc1 (stereo not given) is lower in z-score: 0.91 for the first, -0.375 for the second.

Going from Cc1cccc(-n2cc(CN(C)C(=O)C(=O)c3ccco3)cn2)c1 to COc1cccc(CN2CCN(c3ccc4cccc(OC)c4n3)CC2)c1, the z-score falls from 0.6 to -0.86.

Compared with CCCC(NC(=O)c1cc(C)oc1C)c1ccccc1 (stereo not given), CCCC(NC(=O)c1ccc[n+]([O-])c1)c1ccccc1 (stereo not given) is higher in z-score: -0.63 for the first, -0.43 for the second.

Compared with CCCOC1CCCN(C2CCN(c3ccc(F)c(F)c3)CC2)C1 (stereo not given), COc1nc2c(cc1C(=O)N1CCOc3ccccc31)CCC2 is higher in z-score: -0.725 for the first, 0.225 for the second.

Compared with Cn1cc(-c2ccccc2OC2(C(=O)O)CCSCC2)cn1, COc1cccc2ccc(-c3ccc(C(=O)N(C)C)cc3)nc12 is lower in z-score: 1.44 for the first, 1.37 for the second.

Compared with COc1ccc(F)c(-c2cnc(C)[nH]2)c1, O=c1c2sccc2ncn1Cc1nc2ccccc2[nH]1 is higher in z-score: -0.545 for the first, 0.03 for the second.

Going from c1ccc(-c2nccn2Cc2nc(-c3ccccn3)no2)cc1 to CC(C)=CCC/C(C)=C/CNCCCc1ccncc1, the z-score falls from 1.27 to -0.52.

CC(CCCC(C)(C)O)NC/C=C/c1ccc(F)cc1 (stereo not given) gave a z-score of -0.51.

Source: PubChem BioAssay
